# nsP2pro inh – blocks chikungunya virus nsP2 protease peptide cleavage. Q8JUX6. Potency, µM (doses to about 24.9 µM), without a hit: at the top dose activity change, negative = inhibition, most hits filed as inhibitors. AID 1964107. FRET peptide cleavage, nsP2pro, fluorescence 1 h. 31,000 tested, 1.1% active; further: nearly all actives have a fitted effect of over 60% in size
#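 FRET cleavage of 2.5 uM peptide 2 by 150 nM CHIKV protease domain at pH 8.0 (Tris, Tween 20). Compounds at 7 concentrations (up to 25 uM) preincubated 15 min. Fluorescence read after 1 h at room temperature.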
# CHIKV nsP2 cell – inhibits CHIKV nsP2 protease in cells. shares compounds with nsP2pro inh. Potency, µM (top dose mostly 51.1 µM), inactives show top-dose activity change, negative = inhibition, usual class: inhibitors. 450 tested, 10% active. cell-based CHIKV nsP2 protease reporter assay; further: nearly all actives have a fitted effect of over 70% in size
# Target sequence (Q8JUX6 220-798 limits assumed): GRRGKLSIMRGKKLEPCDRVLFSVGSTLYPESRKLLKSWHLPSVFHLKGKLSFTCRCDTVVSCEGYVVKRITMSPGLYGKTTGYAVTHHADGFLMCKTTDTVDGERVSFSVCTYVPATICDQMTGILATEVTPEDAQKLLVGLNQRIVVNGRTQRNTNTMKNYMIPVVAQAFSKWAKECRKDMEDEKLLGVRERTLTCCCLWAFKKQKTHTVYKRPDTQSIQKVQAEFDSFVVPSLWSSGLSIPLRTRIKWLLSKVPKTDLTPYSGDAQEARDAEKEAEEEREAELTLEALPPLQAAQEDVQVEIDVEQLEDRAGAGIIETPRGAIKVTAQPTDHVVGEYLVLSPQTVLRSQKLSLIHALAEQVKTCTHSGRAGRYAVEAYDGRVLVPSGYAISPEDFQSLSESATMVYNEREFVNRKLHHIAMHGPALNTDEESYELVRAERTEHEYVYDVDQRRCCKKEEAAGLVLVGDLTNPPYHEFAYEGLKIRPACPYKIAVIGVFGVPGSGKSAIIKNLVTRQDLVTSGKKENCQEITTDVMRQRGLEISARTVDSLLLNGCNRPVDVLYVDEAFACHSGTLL
# NSP2 full ctr – full-length CHIKV NSP2 protease inhibition, selectivity; shares compounds with nsP2pro inh; AID 1964101; Full-length CHIKV NSP2 protease enzymatic counterscreen; 410 tested, 39% active; Potency, µM (doses to about 50.7 µM), for inactives: at the highest dose activity change, negative = inhibition, hits mostly inhibitors; further: nearly all actives have a fitted effect of over 65% in size
# Furin counterscr – human furin inhibition, counterscreen for nsP2pro inhibitors. Potency, µM (series often up to 50.6 µM), for the others: at the top dose activity change, negative = inhibition, usual class: inhibitors. 410 tested, 6% active. Recombinant human furin enzymatic counterscreen, fluorogenic substrate. shares compounds with nsP2pro inh. AID 1964102
# NS23 peptide cs – blocks CHIKV nsP2 protease cleavage of endogenous NS2/3 peptide; shares compounds with nsP2pro inh; Purified CHIKV nsP2 protease, endogenous NS2/3 peptide cleavage; Potency, µM (titrated, usually from 51 µM), inactives show top-dose activity change, negative = inhibition, hits mostly inhibitors; 410 tested, 34% active; AID 1964103; further: nearly all actives have a fitted effect of over 55% in size
# Papain cs – inhibits papain in a CHIKV nsP2 protease selectivity counterscreen; shares compounds with nsP2pro inh; purified papain protease activity, enzymatic inhibition; 410 tested, 5% active; Potency, µM (top dose mostly 51 µM), without a hit: at the top dose activity change, negative = inhibition, most hits filed as inhibitors
# nsP2pro confirm – CHIKV nsP2 protease inhibition, confirmatory qHTS; shares compounds with nsP2pro inh; CHIKV nsP2 protease enzymatic activity, qHTS; Potency, µM (top dose mostly 25.5 µM), inactives show top-dose activity change, negative = inhibition, actives largely listed as inhibitors; 410 tested, 43% active; further: nearly all actives have a fitted effect of over 75% in size
# HCV NS3 4A cs – selectivity counter-screen for CHIKV nsP2 protease inhibitors: HCV NS3/4A; shares compounds with nsP2pro inh; HCV NS3/4A protease biochemical counterscreen; 410 tested, 20% active; AID 1964106; Potency, µM (titrated, usually from 50.9 µM), hits mostly inhibitors; further: nearly all actives have a fitted effect of over 55% in size
# An asterisk follows results filed as active; i = inactive; ? = inconclusive; ! = not confirmed by another sample; [ ] = dose if it differs, or a comment. The full list was thinned out, with hits kept by preference. The call rests on the fitted dose curve. On the % scale 0 is the no-effect control and ±100 the full control effect; potency means the concentration at half of the fitted maximal effect.
SMILES,nsP2pro inh,others
CCc1ccc(C2=CC(C)(C)Sc3ccc(C#Cc4ccc(C(=O)O)cc4)cc32)cc1,120%,
CCN1CCN(C(=O)C2CCc3nnc(-c4cccc(C(F)(F)F)c4)n32)CC1 (stereo not given),2%,
CNc1oc(-c2ccccc2-c2ccccc2)nc1C#N,1%,
COC(=O)c1c(NC(=O)/C(C#N)=C/c2ccc(OC)cc2)sc2c1C(C(=O)OC)CC2 (stereo not given),-8%,
Cc1cccc(C(=O)Nc2ccc(N3CCC(CCN4CCOCC4)CC3)c(C(=O)O)c2)c1,4.5µM*!,CHIKV nsP2 cell=9%;NSP2 full ctr=-10%;Furin counterscr=3%;NS23 peptide cs=-3%;Papain cs=-3%;nsP2pro confirm=22%;HCV NS3 4A cs=?
CC(=O)N1Cc2ccccc2CC2(CCCN2Cc2ccccn2)C1 (stereo not given),-25%,
O=C(Nc1cccc(Cc2ccccc2)n1)c1ccc(-c2cccc([N+](=O)[O-])c2)o1,10µM*,CHIKV nsP2 cell=48%;NSP2 full ctr=?;Furin counterscr=0%;NS23 peptide cs=-14%;Papain cs=-10%;nsP2pro confirm=?;HCV NS3 4A cs=i
N#Cc1ccc(-c2ccc(CNc3ccc(N4CCN5CCCCC5C4)cc3)o2)cc1 (stereo not given),-21%,
CCNC(=O)N[C@@H]1C=C[C@@H](c2c(C)nn(-c3ccc(C(C)C)cc3)c2C)C1,-4%[39.2 µM],
C[C@@H]1O[C@@H](O[C@H]2[C@@H]3C=CO[C@@H](O[C@@H]4O[C@H](CO)[C@@H](O)[C@H](O)[C@H]4O)[C@@H]3[C@@]3(CO)O[C@@H]23)[C@H](OC(=O)/C=C/c2ccc(O)c(O)c2)[C@H](O)[C@H]1O,?,CHIKV nsP2 cell=-3%[17.6 µM];NSP2 full ctr=-2%[17.3 µM];Furin counterscr=-9%[17.3 µM];NS23 peptide cs=-13%[17.2 µM];Papain cs=-12%[17.2 µM];nsP2pro confirm=-24%[8.62 µM];HCV NS3 4A cs=i
O=C(Nc1ccc(Br)cc1)c1ccc(Br)c(S(=O)(=O)N2CCCCC2)c1,-4%,
COc1ccc(CNC(=O)c2nc(S(=O)(=O)Cc3ccccc3)ncc2Cl)cc1,6.3µM*!,CHIKV nsP2 cell=3.7µM*!;NSP2 full ctr=16µM*;Furin counterscr=-1%;NS23 peptide cs=8.2µM*;Papain cs=-2%;nsP2pro confirm=5.7µM*;HCV NS3 4A cs=?
CCC(=O)C1CCCN(C(=O)CC(c2ccc3c(c2)OCO3)c2c(O)cc(OC)cc2OC)C1 (stereo not given),0%[39.2 µM],
CC(C)(C)n1nc(-c2ccc(Cl)cc2)c2c(N)ncnc21,19%,
N#Cc1cccc([C@@H](NCC2CC2)c2ccc(F)c(NC(=O)c3cc(C(F)(F)F)nn3-c3cccc(CN)c3)c2)c1,56%,
COc1ccccc1NC(=O)c1c(NCc2ccc(OC)c(OC)c2OC)sc2c1CCC2,-23%,
N#Cc1cccc(CN2CCC(N(Cc3cccnc3)C(=O)Nc3ccccc3-c3ccccc3)CC2)c1,34%,
Cc1cccc(-c2cc(-c3ccccc3)nc(SCC(=O)Nc3ccccc3)c2C#N)c1,-9%,
Cc1c(P(=S)(c2ccccc2)c2ccccc2)c2ccccc2n1Cc1ccccc1,i,
O=c1ccc2ccc3occc3c2o1,-11%[39.2 µM],
COCC1=C(C(=O)O)N2C(=O)[C@@H](NC(=O)/C(=N\OC)c3csc(N)n3)[C@H]2SC1,-11%,
Oc1ccc(CNc2ccc3ccccc3n2)c2cccnc12,i,
C[C@@H]1O[C@@H](O[C@H]2[C@H](OC(=O)C34CCC5(C)C(=CCC6C7(C)CC(O)C(O[C@@H]8O[C@H](C(=O)O)[C@@H](O)[C@H](O)[C@H]8O)C(C)(C(=O)O)C7CCC65C)C3CC(C)(C)CC4O)O[C@H](C)[C@@H](O)[C@@H]2O)[C@H](O)[C@@H](O[C@@H]2OC[C@](O)(CO)[C@H]2O[C@@H]2O[C@H](CO)[C@@H](O)[C@H](O)[C@H]2O)[C@H]1O (stereo not given in full),13%[5.1 µM],
Cc1cc(NC(=O)Nc2nnc(-c3ccncc3)s2)ccc1F,0%,
CC(=O)Nn1c(C)nc2sc3c(c2c1=O)CCNC3,-9%,
CCOC(=O)N1CCN(Cc2nc3cc(NC(=O)c4cccc(C)c4)ccc3n2C(C)C)CC1,2%,
CCN(CC)C(=O)[C@@H]1CCC[C@@H](NC(C)=O)CN(C)C(=O)C1,-7%[39.2 µM],

# Source: PubChem BioAssay (National Center for Advancing Translational Sciences (NCATS))
